# Assay outcomes from PubChem BioAssay.
# KB-V1 cytotox: KB-V1 MDR subline cytotoxicity; KB-V1 MDR cells viability, CellTiter-Glo, 72 h; AID 1347076; 3.4% of 400,000 active; Potency, µM (titrated, usually from 46.1 µM), usual class: cytotoxic; further: nearly all actives have a fitted effect of over 60% in size
#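 In this primary screen, KB-V1 cells overexpressing P-gp are incubated with library compounds (lowest to highest concentration) for 72 h at 37 degrees C before a luminescent ATP viability read.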
# HT1080-NT tox: kills 2HG-producing HT-1080-NT fibrosarcoma cells. Potency, µM (top dose mostly 46.1 µM), most hits filed as cytotoxic. 1.6% of 360,000 active. HT-1080-NT fibrosarcoma viability, CellTiter-Glo ATP luminescence, 48 h;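 further: NT is the 2HG producing partner of a matched IDH1 knockdown line; nearly all actives have a fitted effect of over 55% in size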
#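 Toxicity toward the 2HG-producing NT line was scored as %Activity, normalised to DMSO and no-cell wells, from CellTiter-Glo luminescence after 48 hours' treatment.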
# HT1080 IDH1KD tx: toxicity to HT-1080 IDH1 knockdown cells (counter line) | HT-1080 IDH1 knockdown viability, ATP luminescence, 48 h | 2% of 360,000 active | Potency, µM (highest dose often 46.1 µM), most hits filed as cytotoxic | AID 686971
#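 Viability of IDH1-knockdown HT-1080 fibrosarcoma cells was assessed by CellTiter-Glo after 48 h at 37 °C with titrated compound; concentration-effect curves were classified by fit quality and response size.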
# MCF10A rereplic: DNA re-replication induction in MCF 10a cells; MCF 10A DNA re-replication, Hoechst nuclear intensity, 48 h; Potency, µM (top dose mostly 46.1 µM), most hits filed as activators; 2.9% of 350,000 active; AID 624296; further: nearly all actives have a fitted effect of over 50% in size
# SW480 rerep: DNA re-replication induction in SW480 cells; 1.8% of 340,000 active; Potency, µM (top dose mostly 46.1 µM), hits mostly activators; SW480 DNA re-replication, Hoechst DNA content imaging, 48 h; further: nearly all actives have a fitted effect of over 55% in size
#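 SW480 cells exposed to compounds for 48 hr at 37 C, 5% CO2, then Hoechst-stained 40 min. Nuclear DNA content imaged by fluorescence scanning (405 nm excitation, 500-530 nm emission); re-replication scored as increased high-intensity nuclei.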
# KB-3-1 cytotox: KB-3-1 parental cell cytotoxicity. KB-3-1 viability, CellTiter-Glo ATP luminescence, 72 h. 1.4% of 400,000 active. AID 1347075. Potency, µM (doses to about 46.1 µM), most hits filed as cytotoxic; further: nearly all actives have a fitted effect of over 60% in size
#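 Multi-concentration cytotoxicity screen in KB-3-1 cells grown in DMEM lacking phenol red with 10% FBS. After 72 h at 37 °C with compound, ATP-dependent luminescence was recorded.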
# Numbers stand for hits; 0 = inactive; ? = inconclusive; - = no result shown. An excerpt weighted towards active compounds, which were near 7.9% of everything screened. The call rests on the fitted dose curve; in most records, active means well fitted curve in the direction sought with a large enough effect; inconclusive means small, poorly fitted or top-dose-only effect, or another doubt; inactive means no such curve, though single readings can be large; an effect the other way counts as inactive or inconclusive.
SMILES,KB-V1 cytotox,HT1080-NT tox,HT1080 IDH1KD tx,MCF10A rereplic,SW480 rerep,KB-3-1 cytotox
CN1CCN(c2nnc(-c3ccccc3)c(-c3ccccc3)n2)CC1,?,0,0,0,0,0
CSc1nc(-c2ccc(Cl)cc2)c(C#N)c(=O)[nH]1,0,0,0,0,0,0
Cc1cc(NC(=O)/C=C/c2cccc(F)c2)n(-c2nc3ccccc3[nH]2)n1,?,0,0,16.4µM,?,?
O=C(c1ccc2ccccc2n1)N1CCN(Cc2c(F)cccc2Cl)CC1,0,0,0,?,0,0
CCCn1nnc(NC(=O)COc2ccc(Cl)cc2)n1,0,0,0,0,0,0
OC(CCN1CCCCC1)(c1ccccc1)c1ccccc1,0,0,0,0,0,0
O=C(NNC(=O)c1ccccc1O)c1ccc(S(=O)(=O)Nc2ccccc2)cc1,?,0,0,0,11µM,?
O=C(Nc1ncc(Cc2ccc(C(F)(F)F)cc2)s1)c1ccc(-c2cccc([N+](=O)[O-])c2)o1,4.6µM,0,0,?,-,0
COc1ccc(-c2cc(=O)oc3c(C)c(OCC(=O)N(C)C)ccc23)cc1,0,0,0,0,0,?
c1ccc(-c2nc(N3CCCC3)nc3ccccc23)cc1,0,0,0,23µM,18µM,0
CC(=O)c1ccc(OCc2ccc(C(=O)c3ccccc3)cc2)cc1,16µM,0,0,0,0,15µM
Cc1nc2c3ccccc3nc(NNC(=O)CCC(=O)N3CCC(C)CC3)n2n1,0,0,0,0,0,0
O=C(C[C@@H]1C[C@H]2c3cc(NC(=O)c4cccnc4)ccc3O[C@H]2[C@H](CO)O1)NCc1ccc(Oc2ccccc2)cc1,0,?,?,-,-,18µM
Cn1c(CCN2CCCCC2)nc2cc(NS(=O)(=O)c3ccccc3)ccc21,0,0,?,0,?,0
NC(CCc1ccccc1)c1csc(Nc2cnccn2)n1 (stereo not given),?,?,0,-,-,?
CCn1c(SCC(=O)N/N=C/C(C)=C/c2ccco2)nnc1-c1ccccc1,15µM,0,0,0,0,0
CN(C)S(=O)(=O)c1cccc(COC(=O)c2cc([N+](=O)[O-])ccc2N2CCOCC2)c1,?,0,?,?,?,0
COc1cc(/C=C(/C(=O)O)c2ccc(-c3ccccc3)cc2)cc(OC)c1OC,?,?,9.2µM,15µM,21µM,?
COC(=O)c1cccc(Nc2nc3ccccc3nc2C)c1,0,0,?,?,0,0
COC(=O)c1cccc(NC(=O)c2cccs2)c1C,0,0,0,0,0,0
CCC(=O)NCCCNc1nc2c(C)cccc2cc1C#N,?,0,0,0,?,0
CCOC(=O)N1CCN(S(=O)(=O)c2ccc(C(=O)NNc3nc4ccc(Cl)cc4s3)cc2)CC1,0,?,?,?,?,?
COc1ccc2nc3c(cc2c1)c(NC(=O)CC(C)C)nn3CC(C)C,0,0,0,7.31µM,8.2µM,0
CCC1(O)CC(C(=O)OC)=NN1C(=O)c1ccccc1 (stereo not given),0,0,0,0,0,0
Cc1onc(-c2ccccc2)c1NC(=O)Nc1ccc(OC(F)F)cc1,0,0,0,0,0,0
SMILES,KB-V1 cytotox,HT1080-NT tox,HT1080 IDH1KD tx,MCF10A rereplic,SW480 rerep,KB-3-1 cytotox
O=C(COc1ccc2c(-c3ccccc3)cc(=O)oc2c1)NCc1ccccn1,0,0,0,0,0,0
O=C(NCc1cccnc1)c1ccc(CS(=O)(=O)c2ccc(Cl)cc2)o1,0,0,0,0,0,0
O=C(Cc1ccccc1)Nc1c(C(=O)N2CCN(c3ccc(F)cc3)CC2)oc2ccccc12,12µM,-,-,-,-,0
C/C=C1\NC(=O)[C@H](CC(N)=O)N(C)C(=O)C([C@@H](C)O)NC(=O)C(CCCc2ccc(OC)cc2)NC(=O)[C@H](C(C)C)NC(=O)/C(=C\C)NC(=O)[C@H](O)[C@@H](C[C@@H](O)CCCCCCC)NC(=O)[C@H](C)NC(=O)CN(C)C(=O)[C@H](CCC(N)=O)NC1=O (stereo not given in full),0,0,?,18µM,?,16µM
O=C(Nc1nc2c(s1)CCCC2)c1cc(-c2ccccc2)nc2ccccc12,13µM,0,0,0,-,0
CC(C)Cc1ccc(S(=O)(=O)N2CCOCC2)cc1,0,0,0,0,0,0
C[C@]12C=CC(=O)C=C1CCC1C2CC[C@@]2(C)C1CCC21OCCO1 (stereo not given in full),0,0,0,?,0,0
CCc1cccc2c1Sc1ccccc1CC2N1CCNCC1 (stereo not given),13µM,0,?,?,0,?
O=C(NCCc1ccccc1)c1c(O)c2ccccc2[nH]c1=O,0,0,0,0,0,0
CC(=O)c1cccc(NC(=O)C2Cc3c(-c4ccco4)ccnc3O2)c1 (stereo not given),4.6µM,0,0,-,-,?
CCCn1c(=N)n(CC(O)COc2ccc(C)cc2)c2ccccc21 (stereo not given),?,16µM,16µM,0,?,0
Cn1c(=N)n(CC(=O)c2ccc(Br)cc2)c2ccccc21,0,?,23µM,?,0,?
CCOC(=O)N1CCN(S(=O)(=O)c2ccc(C(=O)NNc3nc4cc(C)cc(C)c4s3)cc2)CC1,0,?,?,?,?,4.11µM
NC(=O)NC(c1ccc(Cl)cc1)c1ccccc1Cl (stereo not given),0,0,0,0,0,0
O=c1[nH]c(-c2ccc(-c3cccc(Cl)c3)o2)nc2ccccc12,0,-,-,10.3µM,0,0
Cc1c(C(=O)N2CCN(CCc3ccccc3)CC2)oc2ccccc12,13µM,0,0,?,0,0
O=c1cc(-c2ccccc2)[nH]n1-c1ccccc1,0,?,?,?,?,0
O=C(c1cccc(Cl)c1)N1CCN(c2ccccn2)CC1,0,0,0,0,0,0
O=C1CS(=O)(=O)c2ccccc2N1,0,0,0,0,0,0
CCCCn1nc(C(=O)NC2CCCCCC2)c2ccccc2c1=O,-,0,0,0,0,-
Cc1ccc(OCCn2cc(/C(N)=N/O)c3ccccc32)cc1C,0,0,0,0,0,0
COc1ccccc1Nc1nnc(SCC2CCCCO2)s1 (stereo not given),9.2µM,16µM,15µM,?,?,16µM
O=C(c1ccc(Cl)cc1)c1oc2ccccc2c1CS(=O)c1ccccc1 (stereo not given),5.17µM,0,0,?,0,0
COc1ccc(N2CCN(C(=O)c3ccc(F)cc3)CC2)c([N+](=O)[O-])c1,?,0,0,0,0,0
CCc1ccc2[nH]c(=O)c(CN(CCN(CC)CC)C(=O)NC3CCCCC3)cc2c1,0,16µM,?,?,0,?
